About 83,000 compounds went through this panel and 20% of them were active in at least one assay; those are over-represented in the sample as a whole.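 Interpretation: 100, growth as untreated; towards 0, rising growth inhibition; 0, no net growth; 0 to -100, cell death. Compounds scoring below 10 were considered active.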 Activity calls are given as the source filed them.
Each molecule was assayed on HL-60(TB) leukemia (assay: NCI-60 one-dose screen, 48 h (100 = growth as untreated, 0 = no growth, -100 = all killed)). Settings: 10 µM unless noted.

SMILES	growth
CC(c1ccccc1)N1C(=O)/C(=C/c2csc(C#N)n2)SC1=S (stereo unspecified)	4.32% (active)
C/C(=N/N)c1nnn(-c2ccc(Br)cc2)c1C	102% (inactive)
O=C1Nc2cc(OC(F)(F)F)ccc2Oc2ccc(-c3ccnc(N4CCNCC4)c3)cc21	-41.4% (active)
C=C1CC[C@@H]2[C@]3(C)COC(c4ccccc4)O[C@@H]3CC[C@@]2(C)[C@@H]1C/C=C1/C(=O)OC[C@H]1O (stereo partly specified)	48.9% (inactive)
CCc1ccc(SC2c3ccc(N(CC)CC)cc3Oc3nc(N)c(C#N)c(N)c32)cc1 (stereo unspecified)	-12.5% (active)
C(=N\Nc1nc(N/N=C/c2ccc3c(c2)OCO3)nc(N2CCCCC2)n1)/c1ccc2c(c1)OCO2	60.4% (inactive)
C#CCOc1ccc(C(Nc2cc(Cl)ccc2Cl)c2nnnn2C2CCCCC2)cc1 (stereo unspecified)	88.4% (inactive)
C/C(CC1(O)C(=O)Nc2ccccc21)=N\O (stereo unspecified)	97% (inactive)
C#CCOc1ccccc1/C=N/Nc1nc(-c2ccc(Cl)cc2)cs1	90.8% (inactive)
O=c1[nH]c(Sc2sc3ccc(Cl)cc3c2CBr)nc(=S)[nH]1	21.7% (inactive)
Cn1cc(-c2cc(N)n3nc(-c4cn(C)c5ccc(Cl)cc45)cc3n2)c2cc(Cl)ccc21	31.5% (inactive)
CCOP(=O)(OCC)OC[C@]12CCC(C)(C)C[C@H]1C1=CC[C@@H]3[C@@]4(C)C/C(=C\c5cccnc5)[C@H](OP(=O)(OCC)OCC)C(C)(C)[C@@H]4CC[C@@]3(C)[C@]1(C)CC2	-22.2% (active)
CCOC(=O)c1c(Nc2ccccc2)nn2c(-c3ccc(OC)cc3)ccnc12	77.3% (inactive)
Cc1ccc2c(n1)C(=O)C(Cl)=C(Nc1ccc(C#N)cc1)C2=O	17.4% (inactive)
COc1ccc2c(c1)c(-c1nnc(N)nc1-c1cn(C)c3ccccc13)cn2C	72.6% (inactive)
CN(C)CCCOc1c2ccc(Cl)cc2nc2c1oc1ccccc12	-19.3% (active)
COc1ccc(C(C)=C(c2ccc(OCCN(C)C)cc2)c2ccc(OCCN(C)C)cc2)cc1	-63.3% (active)
COc1ccc(COc2ccc(/C=C3\C(=O)Nc4ccccc43)cc2OC)cc1	115% (inactive)
CCO/C=N/C1=C(C#N)C(c2ccc(OC)cc2)c2sc3c(C)cccc3c2O1 (stereo unspecified)	-18.5% (active)
CCOC(=O)c1c(NCC(=O)Nc2cccc([N+](=O)[O-])c2)sc2c1CCCC2	1.42% (active)
NS(=O)(=O)c1ccc(Nc2nc(N/N=C/c3ccc4c(c3)OCO4)nc(Nc3ccccc3)n2)cc1	31.1% (inactive)
CCOC(=O)C(=O)Nc1ccc2c(ccn2C(=O)c2cccc(F)c2)c1	99.2% (inactive)
CC(C)(C)Nc1nc2c(OCCc3ccccc3)cccn2c1-c1ccc([N+](=O)[O-])cc1	47.4% (inactive)
CCCCCc1ccc(S(=O)(=O)Nc2cccc(-c3csc(NC(=O)CN4CCN(C)CC4)n3)c2)cc1	35.8% (inactive)
Nc1nc(-c2cccc([N+](=O)[O-])c2)c(N=Nc2cccc([N+](=O)[O-])c2)s1	118% (inactive)
CN(C)S(=O)(=O)c1ccc(-c2nc(C(Cl)Cl)nc3cc(-c4ccccc4)nn23)cc1	71.1% (inactive)

Reference: PubChem BioAssay (NCI)
